Calls of active or inactive are those of the source. No rule for the calls is given here.

The target of the experiment is Pantothenate synthetase (Mycobacterium tuberculosis (strain ATCC 25618 / H37Rv)) (UniProt P9WIL5). Kind of experiment: Coupled enzyme confirmation of inhibitors against recombinant Mtb PanC (AID 375).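 Also: 0% = full reaction with vehicle and 100% = no enzyme background.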 The conditions noted are these: coupled enzyme assay; at 10 µM, hits give high values.
Pantothenate synthetase (Mycobacterium tuberculosis (strain ATCC 25618 / H37Rv)), sequence (P9WIL5 whole entry, looked up): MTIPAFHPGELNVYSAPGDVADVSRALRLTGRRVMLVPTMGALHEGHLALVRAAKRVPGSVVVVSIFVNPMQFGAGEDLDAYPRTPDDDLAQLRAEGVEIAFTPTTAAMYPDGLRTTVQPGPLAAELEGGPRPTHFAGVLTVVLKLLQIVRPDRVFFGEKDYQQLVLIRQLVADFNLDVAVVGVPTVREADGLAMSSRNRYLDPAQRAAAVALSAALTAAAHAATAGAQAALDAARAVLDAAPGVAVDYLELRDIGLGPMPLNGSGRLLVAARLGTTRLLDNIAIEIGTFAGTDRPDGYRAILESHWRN
A word on the inhibition: it is the drop in the measured response relative to a control, in per cent. Consider `COc1cc2[nH]c(=O)c(C(=O)NCCCN3CCCCC3)c(O)c2cc1OC`, for which the inhibition was 3% (inactive).

`COC(=O)Nc1nc2ccc(C(=O)c3ccccc3)cc2[nH]1`: the inhibition was 1% (inactive).

With `COc1ccc(N2C(=O)CCC(C(=O)N3CCCCC3)C2c2ccc(OC)c(OC)c2)cc1` (stereo not given), the inhibition is 6% (inactive).

Regarding `COC(=O)c1sc(N2C(=O)C(O)=C(C(=O)c3ccc(C)o3)C2c2ccc(F)cc2)nc1C` (stereo not given), the inhibition is 8% (inactive).

Consider `Cn1c(=O)[nH]c(=O)c2c1nc(Br)n2CCCSc1nc2ccccc2o1`, for which the inhibition was 0% (inactive).

For the compound `CC(C)[C@H](NC(=O)OC(C)(C)C)c1nnc(S(=O)(=O)Cc2c(F)cccc2Cl)o1`, the inhibition was 0% (inactive).

On to `Cc1cccc(C2CC(c3ccc(Cl)cc3)Nc3nc(N)nn32)c1` (stereo not given), for which the inhibition was 0% (inactive).

As to `CCOc1ccc(Oc2nc(Nc3ccc(C)cc3)nc(N(C)C)n2)nn1`, the inhibition is 0% (inactive).

Consider `Cc1ccc2cccc(SCC(=O)N3CCOCC3)c2n1`, for which the inhibition was 5% (inactive).

For `CCn1c(C(Cc2ccccc2)NC(=O)COC)nc2ccccc21` (stereo not given), the inhibition is 0% (inactive).

Take `COc1ccc(N(CC(=O)O)S(=O)(=O)c2ccc(OC)c(OC)c2)cc1`: the inhibition is 5% (inactive).

Consider `Cn1cnc2c1c(=O)n(Cc1cccc(Br)c1)c(=O)n2C`, for which the inhibition is 1% (inactive).

`CCOC(=O)Cn1nc(-c2ccc(Cl)cc2)cc1N`: the inhibition is 0% (inactive).

As for `CCOC(=O)c1cccc(NC(=O)CNS(=O)(=O)c2cccs2)c1`, the inhibition was 0% (inactive).

On to `O=C(NC1CCCC1)C(NS(=O)(=O)c1cccc2nsnc12)c1ccccc1` (stereo not given), for which the inhibition is 7% (inactive).

For the compound `CC(O)CN(Cc1cccc(Cl)c1)CC(C)O` (stereo not given), the inhibition was 5% (inactive).

For the compound `Cc1ccc(C)c(N2CCN(CCCNC(=O)Cn3cc4c(n3)CCC(C)C4)CC2)c1` (stereo not given), the inhibition is 8% (inactive).

On to `COc1ccccc1N(C)S(=O)(=O)c1ccc(C(=O)NC2=NCCS2)cc1`, for which the inhibition was 7% (inactive).

Turning to `O=C1CC(C2CCCO2)C(=O)N1Cc1ccccc1` (stereo not given), the inhibition was 0% (inactive).

Consider `O=C(c1cccn2c(=O)c3cc(Cl)ccc3nc12)N1CCOCC1`, for which the inhibition was 3% (inactive).

Regarding `O=C(Cn1c(=O)oc2ccccc21)Nc1ccc(S(=O)(=O)N2CCCCC2)cc1`, the inhibition was 0% (inactive).

On to `NC(=O)C1(N2CCCCC2)CCN(C(=O)Nc2ccccc2C(F)(F)F)CC1`, for which the inhibition was 1% (inactive).

As for `CCOC(=O)C(CC)Sc1nc2c(c(=O)[nH]c(=O)n2C)n1C/C=C(/C)Cl` (stereo not given), the inhibition is 8% (inactive).

Turning to `CCOC(=O)C1CCCN(C(=O)c2cccs2)C1` (stereo not given), the inhibition is 8% (inactive).

As for `COC(=O)c1cccc(NC(=O)CSc2nnc(COc3ccccc3)n2C)c1`, the inhibition was 0% (inactive).

`Cc1ccc2[nH]c(=O)c(CN(Cc3ccc4c(c3)OCO4)Cc3nnnn3Cc3ccco3)cc2c1`: the inhibition was 0% (inactive).

Take `Cc1c(C)n(C(=O)CN2CCN(c3ccccn3)CC2)c2ccccc12`: the inhibition is 0% (inactive).

For `Cc1ccc(S(=O)(=O)N2CCCC2C(=O)OCc2nc3ccccc3s2)cc1` (stereo not given), the inhibition was 0% (inactive).

On to `CCOC(=O)N1CCN(c2c(NCCN(C)Cc3ccccc3)c(=O)c2=O)CC1`, for which the inhibition was 0% (inactive).

With `O=C(O)C1CC=CCC1C(=O)Nc1cc(Cl)ccc1Cl` (stereo not given), the inhibition is 1% (inactive).

With `CN(CC(=O)N1CCCc2c1c(=O)oc1ccc(O)cc21)Cc1ccccc1`, the inhibition is 0% (inactive).

For the compound `NCCN1CCN(CCN)CC1`, the inhibition was 0% (inactive).

In the case of `CN(C)c1ccc(NC(=O)Nc2cccc(Cl)c2)cc1`, the inhibition is 0% (inactive).

Consider `CCCCOCP(=O)(CCCC)COCCCC`, for which the inhibition was 1% (inactive).

`c1c2c(cc3sc(N4CCCCC4)nc13)OCCO2`: the inhibition was 4% (inactive).

`CCOC(=O)CSc1nc2ccccc2n2cnnc12`: the inhibition is 0% (inactive).

Take `CCN(CC)c1ccc(C(=O)n2cnc3ccccc32)cc1`: the inhibition is 4% (inactive).

Consider `Cn1c(=O)c(-c2ccccc2)nn2c3ccccc3nc12`, for which the inhibition was 0% (inactive).

For the compound `Cc1[nH]c(C(=O)N2CCCCC2)c(C)c1C(=O)NC1CCCCC1`, the inhibition is 4% (inactive).

As to `O=C(CSc1nc(O)cc(=O)n1-c1ccccc1)N1CCCCC1`, the inhibition is 0% (inactive).

(Values after PubChem BioAssay.)
